Shown are actives, neighbours in structure and some others; about 2.2% of the full set was active somewhere.
TROY NFkB inh = blocks TROY-dependent signaling in reporter cells. Q293 LMP1-TROYcd NF-kB luciferase reporter, 4 h. inhibition, % at 10 µM. actives 0.98% (n = 360,000);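 active means compounds whose plate-normalised and pattern-corrected inhibition of the luciferase reporter signal at the single screening dose is 50% or more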
LGR2 antag = inhibitors of bursicon-induced Drosophila LGR2 receptor cAMP signaling; inhibition, % at 9.99 µM; HEK293 LGR2, CRE-luciferase, bursicon-stimulated, 4 h; actives 0.35% (n = 380,000);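 active means drop in luminescence signal, shown as inhibition above about 50% in the replicate tests, limit read from the data, passing the limit was not always enough; inconclusive means probably only some replicates passing the limit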;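 further: agonist challenge used bursicon conditioned medium at about half maximal strength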
HSP90 refold inh = HSP90 refolding inhibition in rabbit reticulocyte lysate; luciferase refolding luminescence, 3 h; inhibition, % at 5.6 µM; actives 0.91% (n = 290,000);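 active means inhibition above the screen-wide mean plus 3 SD, computed separately per campaign, cut at about 16% in these data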;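 further: 0% = DMSO wells and 100% = 60 µM geldanamycin wells; inhibitors lower the luminescence because luciferase stays unfolded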
TWEAK Fn14 block = inhibitors of TWEAK-Fn14 interaction signaling; TWEAK-stimulated Fn14 reporter cells, luciferase luminescence, 8 h; inhibition, % at 10 µM; actives 2% (n = 360,000); AID 1159606; in the data active means inhibition above about 50%
Active calls of the source: *; ? = inconclusive; · = no result given.

SMILES | TROY NFkB inh | LGR2 antag | HSP90 refold inh | TWEAK Fn14 block
COc1cc(/C=N/n2c(-c3ccc4c(c3)NC(=O)CO4)csc2=Nc2cccc(C)c2)ccc1O | 12.3 | -22.7 | -1.5 | 65.3*
O=C(Nc1nc2ccccc2s1)c1cccc(S(=O)(=O)N2CCc3ccccc32)c1 | 20.4 | -26.1 | 8.5 | 69.9*
O=C(N/N=C/c1ccccn1)c1[nH]c2ccc([N+](=O)[O-])cc2c1-c1ccccc1 | 54.3* | 13.7 | -0.1 | 16.5
O=C(C[C@@H]1CC[C@@H]2[C@H](COC[C@@H](O)CN2C(=O)Nc2ccc(C(F)(F)F)cc2)O1)NC1Cc2ccccc2C1 | · | 11.3 | · | ·
CCC(CC)COC(=O)C1=C(C)NC(=O)NC1c1ccc(N(C)C)cc1 (stereo not drawn) | 4.3 | 7.1 | -1.4 | -25.5
CC(=O)NS(=O)(=O)c1ccc(NC(=O)c2cccc(S(=O)(=O)N3CCc4ccccc43)c2)cc1 | 1.0 | -9.0 | -2.2 | 3.0
CCN(CC)c1ccc(NC2=C(Cl)C(=O)c3ccccc3C2=O)cc1 | -5.7 | · | -1.4 | 57.5*
O=c1cc(-c2ccccc2O)nc(-c2ccccc2)[nH]1 | 57.5* | -19.2 | · | 52.7*
CCN(CC)S(=O)(=O)c1ccc(/C=C/C(=O)Nc2ccc(Br)cc2F)cc1 | 48.2 | 21.7 | -0.8 | 73.6*
C[C@@H]1CN([C@H](C)CO)C(=O)c2cccc(NC(=O)c3cnccn3)c2O[C@H]1CN(C)Cc1ccc2c(c1)OCO2 | · | 0.7 | · | ·
CCCNC(=O)N1[C@H](CO)[C@@H](c2ccccc2-c2cccc(C)c2)[C@@H]1C#N | · | 10.1 | · | ·
O=C(CSc1nnc(-c2ccc3c(c2)OCCO3)o1)N1CCCC1 | 27.7 | · | 11.0 | 70.2*
COc1ccc(CNc2nn3c(-c4cccc(C(=O)N(C)C)c4)cnc3s2)cc1 | 50.1* | -2.5 | · | 81.1*
C[C@@H]1CN([C@@H](C)CO)C(=O)c2cc(NC(=O)CCC(F)(F)F)ccc2O[C@@H](C)CCCCO[C@H]1CN(C)Cc1ccccc1 | · | 0.7 | · | ·
Fc1ccc(NC(=S)Nc2cccc3ccccc23)cc1 | 45.0 | -19.9 | 2.2 | 31.5
O=C(Nc1ccc2c(c1)OCCO2)c1cccc(Br)c1 | -52.6 | -35.5 | 2.5 | -10.4
COc1ccccc1CN(C)C(=O)c1cc(-c2cccs2)nc2ccccc12 | 30.5 | 5.6 | 2.2 | 73.5*
COc1cccc2cc(C(=O)C3=C(O)C(=O)N(CCN(C)C)C3c3ccc(Cl)cc3)oc12 (stereo not drawn) | -0.6 | -0.2 | 1.2 | 60.2*
Cc1cccc(C(=O)O/N=C(\N)Cc2cccc3ccccc23)c1 | -19.2 | · | 16.7* | -18.1
CN(C)C(=O)c1ccc(-c2ccc([C@@H]3[C@@H](C#N)N(C(=O)C4CC4)[C@H]3CO)cc2)cc1 | · | -0.1 | · | ·
CCOC(=O)Nc1ccc2c(c1)C(=NNC(N)=S)c1ccccc1-2 | 47.9 | 82.9* | · | 37.6
CC(C)NC(=O)Nc1ccc2c(c1)C(=O)N([C@@H](C)CO)C[C@H](C)[C@H](CN(C)Cc1ccccc1)O2 | · | -22.9 | · | ·
Cn1nnnc1Sc1ncnc2scc(Br)c12 | 67.5* | ? | · | 99.2*
COC(=O)c1cccc2c1-c1ccccc1/C2=N/O | 56.1* | · | -3.3 | 82.9*
Cc1cc(C)cc(OCC(=O)Nc2cccc(-c3nnc(-c4ccco4)o3)c2)c1 | 56.6* | 34.3 | 4.8 | 67.9*
SMILES | TROY NFkB inh | LGR2 antag | HSP90 refold inh | TWEAK Fn14 block
Cc1ccc(-c2nnc(CSc3nc(C(C)C)nc4sc(C)c(C)c34)o2)cc1 | · | · | -0.3 | 82.7*
Cc1ccc(N(CC(=O)NCCc2ccc(F)cc2)S(=O)(=O)c2ccc(Cl)c([N+](=O)[O-])c2)c(C)c1 | 22.0 | 18.4 | 5.5 | 52.8*
Cc1cc(C(=O)N/N=C/c2c(C)nn(-c3ccccc3)c2C)n[nH]1 | -29.8 | -11.7 | 6.8 | -15.4
CCOC(=O)CCSc1nc(C)c2cc(OC)ccc2n1 | -47.1 | · | -5.3 | -31.3
C[C@H](CO)N1C[C@H](C)[C@@H](CN(C)C(=O)Nc2ccc3c(c2)OCO3)OCCCC[C@H](C)Oc2ccc(NC(=O)c3ccncc3)cc2C1=O | · | 4.7 | · | ·
Clc1ccc(Cn2cc(/C=N/n3cnnc3)c3ccccc32)c(Cl)c1 | 46.5 | · | -1.0 | 54.2*
NC(=O)C1CCN(CC(O)COc2ccc(-c3ccccc3)cc2)CC1 (stereo not drawn) | -19.9 | 4.3 | 2.5 | 106.9*
C[C@@H]1CN([C@@H](C)CO)C(=O)c2cc(NS(=O)(=O)c3ccc(Cl)cc3)ccc2O[C@@H](C)CCCCO[C@H]1CN(C)Cc1ccc(C(F)(F)F)cc1 | · | 24.1 | · | ·
C[C@@H]1CN([C@H](C)CO)C(=O)c2cc(NS(C)(=O)=O)ccc2O[C@H]1CN(C)Cc1ccc(C(=O)Nc2ccccc2N)cc1 | · | -5.7 | · | ·
Cc1ncoc1C(=O)Nc1ncc([N+](=O)[O-])s1 | 0.6 | -17.1 | 7.2 | 50.0*
COC(=O)c1ccc(Cl)c(NC(=O)CN(c2ccccc2)S(=O)(=O)c2ccc(OC)cc2)c1 | 8.3 | 15.8 | 2.2 | 60.4*
C[C@H]1CN([C@@H](C)CO)C(=O)c2cccc(NS(=O)(=O)c3cccs3)c2O[C@H]1CN(C)Cc1ccc(Cl)c(Cl)c1 | · | -6.6 | · | ·
C[C@@H]1CCCCO[C@@H](CN(C)S(=O)(=O)c2ccc(F)cc2)[C@H](C)CN([C@@H](C)CO)C(=O)c2cc(NC(=O)c3ccccc3)ccc2O1 | · | 7.6 | · | ·
Cc1sc(NC(=O)/C=C/c2ccc3c(c2)OCO3)nc1-c1ccccc1 | 27.0 | 3.6 | -1.2 | 88.5*
O=C(Nc1ccccn1)c1ccc2c(=O)n3c(nc2c1)CCCCC3 | 12.8 | 13.2 | · | 56.1*
CC(=O)Nc1cccc(-c2cc(NC(C)=O)c3ncc(-c4ccc(F)cc4)n3c2)c1 | 90.6* | 8.5 | · | 100.2*
N#Cc1nc(Nc2cccc(Cl)c2)c2ncn(C3CCCC3)c2n1 | 0.8 | -5.3 | · | 87.4*
COc1ccc2c3c([nH]c2c1)[C@H](CO)N(C(=O)CN(C)C)CC31CN(Cc2ccccc2)C1 | · | -9.7 | · | ·
COc1cc2c(c(OC)c1OC)-c1ccc(SC)c(=O)cc1C(N)CC2 (stereo not drawn) | 8.2 | -13.1 | · | -2.4
S=c1nc(C2COc3ccccc3O2)[nH][nH]1 (stereo not drawn) | -7.3 | -0.7 | 1.6 | 5.0
O=C(OCCN1C(=O)c2cccc3c(N4CCOCC4)ccc(c23)C1=O)c1ccc(Cl)cc1 | 41.5 | -10.5 | -0.1 | 66.1*
COc1ccc(CNC(=S)Nc2ccc(Br)cc2)cc1 | 21.4 | 5.2 | 2.0 | 64.3*
Cc1cc(C)cc(NS(=O)(=O)c2ccc(-c3cnc(C4CC4)o3)cc2)c1 | 56.3* | -26.4 | 4.9 | 41.6
COC(=O)C[C@H]1C[C@@H]2c3cc(NS(=O)(=O)c4ccc(OC)cc4)ccc3O[C@@H]2[C@@H](CO)O1 | · | -8.3 | · | ·
Cc1ccc(NC(=O)c2cc(=O)c3ccccc3o2)cc1S(=O)(=O)N1CCOCC1 | 7.3 | 22.9 | -2.9 | 15.1
COc1cc2cccc(OC)c(=O)c2c(O)c1OC | -21.5 | 7.1 | -3.9 | -41.3
COc1ccc(C(=O)NCCn2cc(SCC(=O)N3CCOCC3)c3ccccc32)cc1 | 66.9* | -16.3 | 46.7* | 34.3
CCCn1c(C)cc(C(=O)COC(=O)c2cc(=O)[nH]c3ccccc23)c1C | -20.0 | -60.2 | · | -20.6
Cc1ccc2nc(-c3ccc(NC(=O)CSc4nccc(=O)[nH]4)cc3)sc2c1 | 50.6* | -27.9 | 8.1 | 23.6
CN(CC(=O)Nc1ccc(F)cc1)C(=O)C1Cc2ccccc2CN1S(C)(=O)=O (stereo not drawn) | -9.2 | 13.5 | · | -10.5
